# Laboratory results: PubChem BioAssay AID1159580 (chemical genetic matrix, 2015)
# The campaign covered roughly 5,500 compounds. About 2,000 (36%) were called active. Inconclusive results (about 18%) are left out. This is one part of the list. A number with no mark means an inactive call. Cut-off read from the data, not from the text of the source: active = normalized growth mostly below about 0.91 (no sharp cut-off); inconclusive = no clear call, values can overlap the other calls; inactive = mostly above about 0.92.
# Experiment: chemical genetic growth profiling, strain panel (AID 1159580);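 note: tested at 20 µM; growth read once vehicle control cultures reached saturation at 30 °C; 1 = growth at the plate median or of vehicle wells; lower values mean less growth of the strain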
# Settings: growth OD
structure (smiles),measurement,setting,value
Cc1cc(=O)n2c(-c3ccc(Cl)cc3)csc2n1,normalized growth,"S. cerevisiae deletion strains, locus YAL013W, strain DEP1, active compounds read low",0.975
same,normalized growth,"S. cerevisiae deletion strains, locus YBR229C, strain ROT2, active compounds read low",0.954
same,normalized growth,"S. cerevisiae deletion strains, locus YCL061C, strain MRC1, active compounds read low",0.951
same,normalized growth,"S. cerevisiae deletion strains, locus YDL101C, strain DUN1, active compounds read low",0.936
same,normalized growth,"S. cerevisiae deletion strains, locus YDR150W, strain NUM1, active compounds read low",0.976
same,normalized growth,"S. cerevisiae deletion strains, locus YEL061C, strain CIN8, active compounds read low",0.931
same,normalized growth,"S. cerevisiae deletion strains, locus YGR078C, strain PAC10, active compounds read low",0.96
same,normalized growth,"S. cerevisiae deletion strains, locus YHR030C, strain SLT2, active compounds read low",0.712
same,normalized growth,"S. cerevisiae deletion strains, locus YHR087W, strain rtc3, active compounds read low",0.927
same,normalized growth,"S. cerevisiae deletion strains, locus YJL187C, strain SWE1, active compounds read low",0.965
same,normalized growth,"S. cerevisiae deletion strains, locus YJR043C, strain POL32, active compounds read low",0.982
same,normalized growth,"S. cerevisiae deletion strains, locus YJR075W, strain HOC1, active compounds read low",0.956
same,normalized growth,"S. cerevisiae deletion strains, locus YLR039C, strain RIC1, active compounds read low",0.892
same,normalized growth,"S. cerevisiae deletion strains, locus YLR058C, strain SHM2 (second series), active compounds read low",0.956
same,normalized growth,"S. cerevisiae deletion strains, locus YLR085C, strain ARP6, active compounds read low",0.826
same,normalized growth,"S. cerevisiae deletion strains, locus YLR262C, strain YPT6, active compounds read low",0.916
same,normalized growth,"S. cerevisiae deletion strains, locus YML094W, strain GIM5, active compounds read low",0.864 (active)
same,normalized growth,"S. cerevisiae deletion strains, locus YMR219W, strain ESC1, active compounds read low",0.96
same,normalized growth,"S. cerevisiae deletion strains, locus YMR263W, strain SAP30, active compounds read low",0.987
same,normalized growth,"S. cerevisiae deletion strains, locus YNL128W, strain TEP1, active compounds read low",0.972
same,normalized growth,"S. cerevisiae deletion strains, locus YNL153C, strain GIM3, active compounds read low",0.973
same,normalized growth,"S. cerevisiae deletion strains, locus YNL298W, strain CLA4 (second series), active compounds read low",0.947
same,normalized growth,"S. cerevisiae deletion strains, locus YNL322C, strain KRE1, active compounds read low",0.976
same,normalized growth,"S. cerevisiae deletion strains, locus YNR030W, strain Alg12, active compounds read low",0.943
same,normalized growth,"S. cerevisiae deletion strains, locus YPL055C, strain LGE1, active compounds read low",0.963
same,normalized growth,"S. cerevisiae deletion strains, locus YPL241C, strain CIN2, active compounds read low",0.941
same,normalized growth,"S. cerevisiae deletion strains, locus YPR135W, strain CTF4, active compounds read low",0.764
same,normalized growth,"S. cerevisiae strains, strain wild type, active compounds read low",0.96
